Hits are enriched below; roughly 2.2% of the tested compounds scored in any of these assays.
Abeta rescue: compounds reversing amyloid beta toxicity in yeast; yeast expressing A-beta42, growth rescue, OD600, 48 h; response scale: 0% DMSO, 100% iron-clioquinol control; Potency, µM (series often up to 46.1 µM), usual class: activators; hit rate 0.063% among 410,000; also: nearly all actives have a fitted effect of over 55% in size
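Growth rescue measured by 600 nm absorbance after 48 h yeast culture at 30 C with compound. Values normalized between DMSO and an equimolar ferric chloride plus clioquinol control.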
TDP43 rescue: TDP-43 toxicity inhibition in yeast; TDP-43 expressing yeast growth rescue, BacTiter-Glo, 24 h; Potency, µM (doses to about 46.1 µM), for the others: at the top dose growth rescue (activation), actives largely listed as activators; hit rate 1.8% among 410,000; AID 652104; also: % of control where 0% means no effect; nearly all actives have a fitted effect of over 50% in size
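In this qHTS, compounds that restore growth of yeast expressing TDP-43 appear as activators. Cells (OD600=0.02, galactose medium, raffinose-pregrown) are incubated with compound 24 hr at 30 deg C and growth is quantified by BacTiter-Glo.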
FUS suppressor: rescues growth of FUS-expressing yeast; AID 1347120; Potency, µM (titrated, usually from 76.6 µM), hits mostly activators; hit rate 0.24% among 390,000; S. cerevisiae FUS-expressing, growth rescue, OD600, 24 h;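 also: plate controls were DMSO vehicle for no effect and reference control for full effect; nearly all actives have a fitted effect of over 55% in size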
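Cultures pregrown in 2.5% raffinose medium are shifted to minimal medium containing 2% galactose to express toxic FUS. Compounds are tested at several concentrations. After 24hr at 30C, growth is quantified at 600 nm absorbance.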
aSyn rescue: inhibitors of alpha-synuclein toxicity in yeast. hit rate 0.14% among 370,000. AID 652106. Yeast expressing alpha-synuclein, growth rescue, BacTiter-Glo, 24 h. Potency, µM (series often up to 46.1 µM), for the others: at the top dose growth rescue (activation), usual class: activators; also: % of control where 0% means no effect; nearly all actives have a fitted effect of over 65% in size
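Screening used galactose-induced yeast with toxic alpha-synuclein levels, exposed to compound for 24 hr at 30 deg C. Cell growth, read with BacTiter-Glo luminescence, gave the measured signal.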
Mito fusion act: blocks mitochondrial division or promotes mitochondrial fusion. S. cerevisiae fusion-defective mutant growth rescue, CellTiterGlo 48 h. Potency, µM (doses to about 46.1 µM), for inactives: at the top dose growth rescue (activation), usual class: activators. hit rate 0.23% among 320,000. AID 485298; also: % of control where 0% means no effect; nearly all actives have a fitted effect of over 45% in size
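Growth-rescue viability read-out: after 48 h at the non-permissive 37C in glycerol/ethanol YPEG, yeast mitochondrial fusion mutants are measured by CellTiterGlo luminescence; compounds (23 nl pinned per well) restoring growth score as division inhibitors or fusion activators.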
Starred values were filed as active, the others as inactive; i = inactive; ? = inconclusive; . = not tested or not shown; ! = repeats disagree. Calls follow the shape of the dose curve; as a rule, active = well fitted curve in the direction sought with a large enough effect; inconclusive = small, poorly fitted or top-dose-only effect, or another doubt; inactive = no such curve, though single readings can be large; an effect the other way counts as inactive or inconclusive. Potency is read from the fitted curve at half-maximal effect.

SMILES	Abeta rescue	TDP43 rescue	FUS suppressor	aSyn rescue	Mito fusion act
CCC(=NCCCn1ccnc1)c1c(O)n(Cc2ccccc2)c(=O)[nH]c1=O	i	32µM*	i	-2%	2%
COc1ccc(CC2NCC(O)C2OC(C)=O)cc1 (configuration not stated)	i	13µM*	i	?	.
C=CCN1CCc2cccc3c2[C@H]1Cc1ccc(O)c(O)c1-3	i	.	i	14%	4.1µM*!
CN(N=O)c1ccc(O)c(O)c1	.	.	.	2%	?
COC(=O)C1=C(c2ccccc2OCc2ccccc2)C[C@@H]2CC[C@H]1N2C(=O)NCc1ccc(OC)c(OC)c1	i	29%	?	-9%	20%
COc1ccc(OCC(=O)N2CCN(Cc3cc(=O)n4nc(-c5ccccc5C)sc4n3)CC2)cc1	i	-2%	i	.	.
O=C(CN1C(=O)[C@@H](Cc2ccccc2)N=C(c2ccccc2)c2ccccc21)NC1CCCCC1	.	.	i	.	.
COc1ccc(S(=O)(=O)N(C)C[C@H]2OCCCC[C@@H](C)Oc3ccc(N(C)C)cc3C(=O)N([C@H](C)CO)C[C@@H]2C)cc1	i	9%	i	-1%	.
Clc1ccccc1CN1CCN(c2ccccc2)CC1	i	-21%	i	1%	3%
O=S(=O)(c1ccccc1C(F)(F)F)N1CCN(c2ncnc3sccc23)CC1	i	13µM*	i	20%	.
C=CCOC(Cn1ccnc1)c1ccc(Cl)cc1Cl (configuration not stated)	i	11µM*	i	?	25µM*
COC(=O)C1=C(c2ccccc2OCc2ccccc2)C[C@@H]2CC[C@H]1N2C(=O)NCc1ccc(N(C)C)cc1	i	19%	i	18%	?
Cc1nc(-c2cccc(CN(C)C(=O)Oc3ccc([N+](=O)[O-])cc3)c2)no1	i	13µM*	i	-18%	.
CCC1(OC(=O)CN)C(=O)OCc2c1cc1n(c2=O)Cc2cc3ccccc3nc2-1 (configuration not stated)	i	27%	i	3%	0.79µM*
Cc1ccc(NC(=O)CN2C(=O)CN=C(c3ccccc3)c3cc(Cl)ccc32)cc1	i	14µM*	?	?	26%
CCCCc1nc2ccccc2c(=O)n1-c1cccc(OC)c1	i	?	i	.	.
Cc1nn(C(C)(C)C)c(C)c1/C=N/OC(=O)Nc1ccc(Cl)cc1	i	?	i	-2%	9%
Cc1nc2ccc(NC(=O)C3COc4ccccc4O3)cc2s1 (configuration not stated)	i	16µM*	i	1%	5%
COC(=O)C1=C(c2ccc(F)cc2OCc2ccccc2)C[C@@H]2CC[C@H]1N2C(=O)NCc1ccc(Br)cc1	i	3.5µM*	?	12%	?
COC(=O)C1=C(c2cccc(OCc3ccccc3)c2)C[C@@H]2CC[C@H]1N2C(=O)NCCOc1ccc(OC)cc1	i	25%	?	-7%	18%
COc1ccc(NC(=O)CCn2cc(C)c3ccccc32)cc1	i	?	i	-4%	13%
COC(=O)C1=C(c2ccccc2OCc2ccccc2)C[C@@H]2CC[C@H]1N2C(=O)NCc1ccc(Cl)cc1	i	?	32µM*	13%	?
CC[C@H](C(N)=O)N1CCCC1=O	.	.	i	.	.
NCC(=O)c1ccc2ccccc2c1	.	.	.	-2%	.
COc1ccc(-c2coc3c(C(=O)Nc4cc(OC)c(OC)c(OC)c4)cccc23)c(C)c1	i	?	i	-5%	.
SMILES	Abeta rescue	TDP43 rescue	FUS suppressor	aSyn rescue	Mito fusion act
O=C(c1ccccc1Cl)N1CCC(c2nc3ccccc3s2)CC1	i	16µM*	i	.	.
CC(=O)OCC1=C(C(=O)O)N2C(=O)[C@@H](NC(=O)CCC[C@@H](N)C(=O)O)[C@H]2SC1	.	.	.	-7%	4%
COC(=O)C1=C(c2ccc(F)cc2OCc2ccccc2)C[C@@H]2CC[C@H]1N2C(=O)NCc1ccc(OC)cc1	i	?	i	7%	?
COc1ccc(-c2ccc3c(c2)CN(C(=S)NCCc2ccccc2)Cc2cnnn2-3)cc1	i	?	i	4µM*	.
Cc1ccc(NC(=O)CN2C(=O)CN=C(c3ccccc3)c3ccccc32)cc1	i	3%	i	.	-1%
C[C@]12CC[C@H](O)CC1=CC[C@@H]1[C@@H]2CC[C@]2(C)C(=O)CC[C@@H]12	i	16µM*	i	?	.
S=C(NCCc1ccccc1)N1Cc2ccc(Br)cc2-n2nncc2C1	?	25µM*	i	?	.
c1ccc(N2CCN(c3ncnc4c3nc3n4CCCCC3)CC2)cc1	i	14µM*	i	.	.
O=C1NCN(c2ccccc2)C12CCN(C(c1cc3ccccc3o1)c1nnnn1C1CCCCC1)CC2 (configuration not stated)	i	26%	11µM*	17%	.
S=C(NCCc1ccccc1)N1Cc2cc(Br)ccc2-n2nncc2C1	?	22µM*	i	?	.
CC[C@@]1(O)C(=O)OCc2c1cc1n(c2=O)Cc2cc3c(NC(=O)CN)cccc3nc2-1	i	-6%	i	-2%	6%
COc1ccc(-c2ccc3c(c2)CN(C(=O)CCc2ccccc2)Cc2cnnn2-3)cc1	i	?	?	-3%	.
OC1CCC(Nc2ccn3nc(-c4cccc(OCc5ccccc5)c4)cc3n2)CC1 (configuration not stated)	i	35µM*	?	-20%	.
O=C(CN1C(=O)CN=C(c2ccccc2)c2ccccc21)Nc1cccc(C(F)(F)F)c1	i	35µM*	?	.	.
CCOc1ccc(CN(CCc2ccc3c(c2)OCO3)Cc2cc(OC)ccc2O)cc1	i	7%	i	.	.
O=[N+]([O-])c1ccc(O[C@@H]2O[C@H](CO)[C@@H](O)[C@H](O)[C@H]2F)c([N+](=O)[O-])c1	.	.	.	-22%	-65%
O=C(CCc1ccccc1)N1Cc2cc(-c3cccc(F)c3)ccc2-n2nncc2C1	i	?	i	28%	.
COC(=O)C1=C(c2ccccc2OCc2ccccc2)C[C@@H]2CC[C@H]1N2C(=O)NCc1ccc([N+](=O)[O-])cc1	i	23%	28µM*	14%	?
Cc1cc([C@@H]2CCCN2C)on1	.	.	.	2%	-30%
CC(C)(C)NC(=O)C1CC2CCCCC2CN1 (configuration not stated)	i	-17%	i	-3%	3.5µM*
Cc1ccc(NC(=O)C2CCN(C(=O)c3cnn(-c4ccccc4)c3-n3cccc3)CC2)cc1Cl	i	35µM*	i	.	.
O=C(NC1CCCCC1)N1Cc2cc(-c3ccccc3)ccc2-n2nncc2C1	i	20µM*	i	10%	.
CN1CC[C@@]2(C)c3cc(O)ccc3N(C)C12 (some centres not stated)	.	.	.	1%	?
CC(C)(C)n1nnnc1C(c1cc2ccccc2o1)N1CCC2(CC1)C(=O)NCN2c1ccccc1 (configuration not stated)	i	22%	?	1%	.
CC[C@@]1(O)C(=O)OCc2c1cc1n(c2=O)Cc2cc3ccccc3nc2-1	.	.	.	18%	13µM*!

Screens: PubChem BioAssay, National Center for Advancing Translational Sciences (NCATS)
